MCF10A rerep: DNA re-replication induction in MCF 10a cells; MCF 10A DNA re-replication, Hoechst nuclear intensity, 48 h; Potency, µM (series often up to 46.1 µM), actives largely listed as activators; hit rate 2.9% among 350,000; also: nearly all actives have a fitted effect of over 50% in size
KB-V1 MDR tox: kills drug-selected multidrug resistant KB-V1 cells; KB-V1 MDR cells viability, CellTiter-Glo, 72 h; Potency, µM (doses to about 46.1 µM), usual class: cytotoxic; hit rate 3.4% among 400,000; also: nearly all actives have a fitted effect of over 60% in size
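KB-V1, DMEM (no phenol red) + 10% FBS; cpd pin-transferred, titration series; 72 h, 37 degrees C; CellTiter-Glo, luminescence. Data normalized, curve-fit.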
RGS4 inhibitor: human RGS4 inhibition | P49798 | Transcreener GDP fluorescence polarization, RGS4-accelerated GTP hydrolysis | Potency, µM (titrated, usually from 114 µM), hits mostly inhibitors | hit rate 0.039% among 390,000 | AID 504845; also: nearly all actives have a fitted effect of over 75% in size
Target sequence (P49798 whole entry, looked up): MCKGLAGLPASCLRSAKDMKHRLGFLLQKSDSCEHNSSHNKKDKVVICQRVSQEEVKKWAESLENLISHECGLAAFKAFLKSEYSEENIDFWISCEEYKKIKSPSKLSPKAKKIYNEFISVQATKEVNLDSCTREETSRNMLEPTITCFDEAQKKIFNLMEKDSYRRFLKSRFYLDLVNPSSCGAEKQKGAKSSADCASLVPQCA
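MLSMR compounds (23 nl, pin-transferred) preincubated 10 min at room temperature with a 500nM (2x) first reagent, then RGS4 at 900nM (2x) plus Transcreener GDP mix added; fluorescence polarization (620/688 nm) read before and after 90 min at 30 °C.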
SW480 rerep: inducers of DNA re-replication in SW480 colon cancer cells. Potency, µM (top dose mostly 46.1 µM), usual class: activators. hit rate 1.8% among 340,000. SW480 DNA re-replication, Hoechst DNA content imaging, 48 h; also: nearly all actives have a fitted effect of over 55% in size
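Cells (250 per well) received 23 nL compound or DMSO by pin tool and were kept 48 hr at 37 C, 5% CO2. Nuclei were then stained with Hoechst for 40 min and scanned for DNA content.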
KB-3-1 cytotox: kills parental KB-3-1 adenocarcinoma cells. KB-3-1 viability, CellTiter-Glo ATP luminescence, 72 h. Potency, µM (highest dose often 46.1 µM), usual class: cytotoxic. hit rate 1.4% among 400,000; also: nearly all actives have a fitted effect of over 60% in size
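Cells are dispensed, compounds pinned in, plates held at 37 °C for 72 h, then CellTiter-Glo is added and luminescence read after 10 minutes. Cell line: parental KB-3-1 in phenol-red-free DMEM, 10% FBS.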
PTAP TSG101 blk: blocks PTAP/TSG101 interaction to inhibit HIV-1 budding | Q99816 | Fluorescence polarization, FITC-PTAP peptide / Tsg101 binding | Potency, µM (titrated, usually from 115 µM), hits mostly inhibitors | 340,000 tested, under 10 active | AID 493005; active = well fitted inhibition curve with a large enough effect in the main read-out, with a control signal flat, not every such curve was filed as active; inconclusive = small, poorly fitted or top-dose-only effect, or effect the other way, or a change in a side signal; inactive = no such curve, though single readings can be large or run the other way
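FP read-out: FITC-PTAP peptide, 50 nM final, binding Tsg101 binding domain, 10 uM final; 20 min, r.t.; 10 mM HEPES pH 7.5, 0.15 M NaCl, 0.01% Tween 20, 3 mM EDTA, 0.1 mM TCEP.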
A number is an active result; . = inactive; ? = inconclusive; / = no result given; [ ] = dose if it differs, or a comment. Rows were chosen to be rich in hits. Some 6.6% of all compounds tested hit in one or more screens of this group. Unless noted, calls follow the shape of the dose curve; as a rule, active = well fitted curve in the direction sought with a large enough effect; inconclusive = small, poorly fitted or top-dose-only effect, or another doubt; inactive = no such curve, though single readings can be large; an effect the other way counts as inactive or inconclusive.

SMILES	MCF10A rerep	KB-V1 MDR tox	RGS4 inhibitor	SW480 rerep	KB-3-1 cytotox	PTAP TSG101 blk
NC(=O)C1CCN(c2ncnc(-c3ccc4c(c3)OCCCO4)n2)CC1	/	.	/	/	.	/
COc1ccc2c(CNCCc3ccccc3)c(C(=O)O)n(Cc3cccc(F)c3)c2c1	/	/	.	/	/	/
CC(=O)c1ccc(NC(=O)CSc2nnc3ccc(-c4ccc(Cl)cc4)nn23)cc1	/	/	.	/	/	/
CCn1c(SCC(=O)Nc2cc(C)on2)nc2c1c(=O)n(C)c(=O)n2C	.	.	.	.	.	.
Cc1cccc(Cn2ncc(Cl)c(Cl)c2=O)c1	13µM	21µM	.	5.8µM	?	.
CC(C)(C)CC(C)(C)c1ccc(O)c(CN2CCN(CCC#N)CC2)c1	18.4µM	?	.	?	.	.
CC(=O)Nc1ccc(-c2ccnc3c2CC(C(=O)NCC2CCOCC2)O3)cc1 (configuration not stated)	/	.	/	/	5.8µM	/
N#Cc1c(NC(=O)c2ccc(Br)o2)n(-c2ccccc2)c2nc3ccccc3nc12	?	.	.	?	.	.
COc1cccc(C(=O)CN2C3=NCCCN3c3ccccc32)c1	.	.	.	.	.	.
COCc1cc(C)nc2sc(C(=O)Nc3ccccc3F)c(N)c12	6.5µM	.	.	12µM	?	.
COc1ccc(NC(=O)c2sccc2SCc2cccc(C(F)(F)F)c2)cc1	.	16µM	.	.	.	/
Cc1cc(C)c(NC(=O)CSCc2c(C)noc2C)c(C)c1	.	23µM	.	.	.	.
CC(C)(C)c1ccc(S(=O)(=O)c2cn(CC(=O)Nc3ccccc3)c3ccccc3c2=O)cc1	/	.	.	/	.	/
CC(=O)C1=C(O)C(=O)N(CCc2ccccc2)C1c1ccccc1[N+](=O)[O-] (configuration not stated)	.	.	.	.	.	.
CCCOC(=O)c1ccc2c(c1)C(=O)N(c1ccccc1)C2=O	?	.	.	16.4µM	.	.
O=S(=O)(Nc1cccc(-c2nc3cccnc3s2)c1)c1ccc2c(c1)CCCC2	?	.	.	.	.	.
Cc1onc(-c2ccccc2)c1C(=O)NNC(=S)NC(=O)/C=C/c1ccccc1	?	2.9µM	.	?	?	.
c1ccc(CCCNc2ncnc3nc[nH]c23)cc1	.	.	.	.	?	.
Cc1ccc(NC(=O)c2ccc([N+](=O)[O-])o2)cc1C	9.2µM	.	.	?	18µM	.
COc1cc2c(c(OC)c1OC)C(c1ccc3c(c1)OCO3)CC(=O)O2 (configuration not stated)	?	.	.	.	.	.
Cc1ccc(SC[C@H](c2ccccc2)N2CCN(CCc3ccccc3)CCC2=O)cc1	8.2µM	.	.	.	.	.
CCOc1ccc(NC(=O)C[n+]2ccc(N(C)C)cc2)cc1	.	.	.	.	10µM	.
CC(C)c1ccc(S(=O)(=O)c2cc3cc(Br)ccc3oc2=O)cc1	8.2µM	?	.	.	?	.
Cc1cccc(N=C2NC(=O)/C(=C/c3cccn3C)S2)c1C	?	?	.	.	.	.
CCn1c(SC)nc2c([nH]c3ccccc32)c1=O	/	/	.	/	/	/
CCc1ccc(NCc2cc3cc(OC)c(OC)cc3n(CC(=O)Nc3cc(C)ccc3C)c2=O)cc1	/	?	.	/	?	/
CC1=C(C(=O)Nc2ccc(Cl)cc2)C(c2cccs2)n2nc(SCc3cccc(C)c3)nc2N1 (configuration not stated)	/	.	.	/	.	/
COc1cccc(CN(C)C(=O)Cc2c[nH]c3ccccc23)c1OC	?	?	.	.	.	.
